Compounds without any hit were thinned out: in the full panel of roughly 83,000, 20% have a hit.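 Step 1: grow cells in 96-well plates. Step 2: add test compound at a single concentration. Step 3: incubate 48 h. Step 4: record percent growth.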 Values without a mark were called inactive. Active and inactive are the calls of the source. How the source made its calls: active means growth percent below 10; inactive means the rest.

Among the test systems are SR leukemia; RPMI-8226 leukemia; OVCAR-8 ovarian; OVCAR-5 ovarian; OVCAR-4 ovarian; SK-OV-3 ovarian; IGROV1 ovarian; OVCAR-3 ovarian; HS 578T breast; NCI/ADR-RES ovarian; T-47D breast; BT-549 breast; MDA-MB-435 melanoma; SW-620 colon; MCF7 breast; HCT-116 colon; HCC-2998 colon; KM12 colon.
Common to all, as to assay: NCI-60 one-dose screen, 48 h (100 = growth as untreated, 0 = no growth, -100 = all killed)
Common to all, as to conditions: 10 µM

With `COc1ccc(-c2cn[nH]c2-c2cc(OC)c(OC)c(OC)c2)cc1`, the growth in the test with SR leukemia was 3.17% (active); in the test on RPMI-8226 leukemia, 6.58% (active); in the test with OVCAR-8 ovarian, 22.5%; with OVCAR-5 ovarian it was 31.1%; in the test with OVCAR-4 ovarian, 45%; in the test on SK-OV-3 ovarian, 10.2%. In addition, the growth in the test on IGROV1 ovarian is 29.4%; with OVCAR-3 ovarian, -8.09% (active); in the test with HS 578T breast, 23%; in the test with NCI/ADR-RES ovarian it was 27.1%; in the test on T-47D breast it was 45.6%; with BT-549 breast, -13.8% (active). Further, the growth in the test with MDA-MB-435 melanoma was -19% (active); with SW-620 colon it was 20.5%; in the test on MCF7 breast, 5.37% (active); with HCT-116 colon, 0.33% (active); with HCC-2998 colon, 6.62% (active); in the test on KM12 colon it was 4.39% (active).

Take `COc1cc(-c2nc(-c3nnc(-c4cccnc4)o3)c3ccccn23)cc(OC)c1OC`: the growth was 104% in the test with SR leukemia; 60.9% with RPMI-8226 leukemia; 73.8% with OVCAR-8 ovarian; 110% with OVCAR-5 ovarian; 123% in the test on OVCAR-4 ovarian; 108% in the test on SK-OV-3 ovarian. The growth with IGROV1 ovarian was 103%; with OVCAR-3 ovarian, 129%; in the test with HS 578T breast, 103%; in the test with NCI/ADR-RES ovarian, 82.2%; with T-47D breast, 100%; in the test on BT-549 breast it was 97.7%. The growth was 99.2% in the test on MDA-MB-435 melanoma; 92.8% in the test with SW-620 colon; 107% in the test with MCF7 breast; 96.8% with HCT-116 colon; 99.9% in the test on HCC-2998 colon; 100% in the test with KM12 colon.

`COC(=O)CCCCCCCCC(C)c1ccc(C(C)=O)cc1` (centres undefined): the growth in the test with SR leukemia is 94.2%; with RPMI-8226 leukemia, 121%; in the test with OVCAR-8 ovarian, 104%; in the test with OVCAR-5 ovarian, 98.4%; in the test with OVCAR-4 ovarian it was 120%; in the test on SK-OV-3 ovarian it was 102%. The growth with IGROV1 ovarian was 110%; with OVCAR-3 ovarian, 108%; in the test on HS 578T breast, 93.9%; with NCI/ADR-RES ovarian, 103%; with T-47D breast, 94.4%; with BT-549 breast, 130%. For the same compound, the growth is 97.1% with MDA-MB-435 melanoma; 103% with SW-620 colon; 118% with MCF7 breast; 110% in the test on HCT-116 colon; 99.6% with HCC-2998 colon; 103% in the test with KM12 colon.

As to `Cc1cc(C)c(C(=O)OC(C)CNC2CCCCC2)c(C)c1` (centres undefined), the growth in the test on SR leukemia was 81.6%; in the test with RPMI-8226 leukemia, 92.9%; in the test on OVCAR-8 ovarian it was 101%; in the test on OVCAR-5 ovarian, 59.2%; in the test on OVCAR-4 ovarian, 101%; in the test on SK-OV-3 ovarian it was 96.7%. Further, the growth is 101% with IGROV1 ovarian; 98.5% in the test on OVCAR-3 ovarian; 100% with HS 578T breast; 92.3% in the test with NCI/ADR-RES ovarian; 100% in the test on T-47D breast; 92.4% in the test with BT-549 breast. For the same compound, the growth in the test with MDA-MB-435 melanoma was 90.8%; in the test with SW-620 colon it was 100%; in the test on MCF7 breast, 97.8%; in the test on HCT-116 colon it was 86.3%; in the test with HCC-2998 colon, 103%; with KM12 colon it was 98.2%.

In the case of `Cc1nc(Nc2nc3ccccc3o2)nc(-c2cccc([N+](=O)[O-])c2)c1C(=O)Nc1ccc(F)c(Cl)c1`, the growth with SR leukemia was -8.33% (active); in the test with RPMI-8226 leukemia, -41.4% (active); in the test with OVCAR-8 ovarian, 6.5% (active); in the test on OVCAR-5 ovarian, 33%; in the test on OVCAR-4 ovarian, 16%; in the test with SK-OV-3 ovarian it was 10%. The growth in the test with IGROV1 ovarian was 40.3%; in the test with OVCAR-3 ovarian it was 6.94% (active); in the test with HS 578T breast it was 4.55% (active); in the test on NCI/ADR-RES ovarian it was 3.88% (active); in the test with T-47D breast, 5.31% (active); in the test on BT-549 breast, 19.4%. Moreover, the growth in the test with MDA-MB-435 melanoma was 8.91% (active); in the test with SW-620 colon, 9.75% (active); with MCF7 breast it was 3.7% (active); in the test with HCT-116 colon, 6.76% (active); in the test on HCC-2998 colon it was -25.6% (active); in the test on KM12 colon it was -14.6% (active).

Take `Nc1ncncc1-c1ccc(F)cc1`: the growth with SR leukemia is 127%; with RPMI-8226 leukemia, 109%; in the test on OVCAR-8 ovarian it was 107%; with OVCAR-5 ovarian it was 115%; in the test with OVCAR-4 ovarian it was 107%; with SK-OV-3 ovarian, 108%. Further, the growth was 110% with IGROV1 ovarian; 111% with OVCAR-3 ovarian; 113% in the test with HS 578T breast; 107% in the test with NCI/ADR-RES ovarian; 96.7% in the test on T-47D breast; 111% in the test with BT-549 breast. Moreover, the growth is 102% with MDA-MB-435 melanoma; 114% in the test on SW-620 colon; 110% in the test with MCF7 breast; 108% in the test on HCT-116 colon; 109% with HCC-2998 colon; 110% with KM12 colon.

For `Oc1ccc(Cn2cc3c(c2-c2ccccc2)CCc2cnoc2-3)cc1`, the growth in the test with SR leukemia was 76.8%; with RPMI-8226 leukemia it was 82.1%; in the test with OVCAR-8 ovarian, 100%; with OVCAR-5 ovarian, 105%; in the test with OVCAR-4 ovarian, 95.8%; in the test with SK-OV-3 ovarian, 94.4%. The growth was 120% with IGROV1 ovarian; 107% in the test on OVCAR-3 ovarian; 106% in the test with HS 578T breast; 86.2% in the test on NCI/ADR-RES ovarian; 78.4% in the test on T-47D breast; 101% with BT-549 breast. Moreover, the growth is 72.7% with MDA-MB-435 melanoma; 98% with SW-620 colon; 105% with MCF7 breast; 92.7% in the test with HCT-116 colon; 102% in the test with HCC-2998 colon; 91.5% in the test on KM12 colon.

Take `CC(C)/C=N/NC(N)=S`: the growth is 51.9% with SR leukemia; 60.4% in the test with RPMI-8226 leukemia; 62.9% with OVCAR-8 ovarian; 78.7% in the test on OVCAR-5 ovarian; 46.1% with OVCAR-4 ovarian; 110% in the test with SK-OV-3 ovarian. The growth in the test with IGROV1 ovarian was 34%; with OVCAR-3 ovarian, 53%; in the test on HS 578T breast it was 90.7%; in the test with NCI/ADR-RES ovarian it was 75%; in the test on T-47D breast it was 45.6%; in the test with BT-549 breast it was 105%. The growth in the test on MDA-MB-435 melanoma was 86.4%; with SW-620 colon, 76.4%; with MCF7 breast, 8.48% (active); in the test with HCT-116 colon, 8.16% (active); with HCC-2998 colon it was 96.4%; in the test with KM12 colon it was 112%.
